Measurements: PubChem BioAssay
Several values for one entry are separate records, joined by “and”; a condition that tells them apart may be missing. Identical values can stand only once. Activity calls are given as the source filed them.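 How the source made its calls, unless noted: active means thallium flux through the channel raised or lowered by more than 3 SD from vehicle-only wells, actives on both sides; inactive means the rest.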

How the values were obtained:
[1] = tested on: Hepatitis C virus NS3 helicase; test: blockers of NS3h binding to DNA – biochemical, fluorescence polarization, NIH Clinical Collection, primary screen (AID 743270; call rule not given here); conditions: NS3 helicase binding to Cy5-dT15 DNA, stronger effect = higher value, concentration not given here
[2] = target: Single-stranded DNA-binding protein (Escherichia coli (strain K12)) (UniProt P0AGE0); test: SSB-ssDNA binding inhibitors – biochemical, fluorescence polarization, NIH Clinical Collection, counter-screen for HCV NS3 helicase inhibitor project (AID 743271; in the data active means inhibition above about 28%); conditions: E. coli SSB-DNA binding, stronger effect = higher value, concentration not given here
[3] = compounds distorting NS3 helicase fluorescence signal – biochemical, NIH Clinical Collection, artefact control for HCV NS3 helicase inhibitor project (AID 743272; call rule not given here;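 further: HCV NS3 helicase with a Cy5 labelled single stranded DNA probe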); conditions: fluorescence interference counterscreen, HCV NS3 helicase assay; stronger effect = lower value
[4] = Wnt pathway potentiators raising nuclear beta-catenin – imaging, WNT3A-conditioned medium, mouse C2C12, NPC library, primary screen (AID 1117326; in the data active means nuclear beta-catenin stimulation mostly above about 4.2%, no sharp cut-off; inactive means mostly below about 10%); conditions: stronger effect = higher value
[5] = stimulators of insulin release from INS-1E, primary screen, cell-based, 5 mM glucose, NPC library (AID 1117329;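 active means compound raises insulin release from rat beta cells at 5 mM glucose, no numeric limit stated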); conditions: rat INS-1E insulin secretion, at 10 µM, stronger effect = higher value
[6] = growth inhibition of GSK3B-pretreated HCT116 cells – cell-based, CellTiter-Glo, 0.2 to 20 µM (AID 1117336;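 active means compounds lowering colon cancer cell viability after pretreatment blocking the GSK3B kinase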); conditions: HCT116 viability after GSK3B inhibitor, at 20 µM, stronger effect = higher value
[7] = inhibition of endothelial tube formation, primary screen, imaging, VEGF stimulated, CD31 staining, tube area, NPC library (AID 1117340;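 active means compound that reduces growth-factor-driven endothelial tube area in a mixed cell culture, no cutoff stated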); conditions: VEGF-stimulated ADSC/ECFC co-culture, at 10 µM, stronger effect = higher value
[8] = GLP1 release stimulators, primary, NCI-H716, NPC library (AID 1117341;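 active means compound raises GLP1 secretion from the human gut endocrine cells, with no numeric limit stated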); conditions: NCI-H716 cells, at 10 µM, stronger effect = higher value
[9] = HCT116 colon cancer cell growth inhibition, primary screen, CellTiter-Glo luminescence, NPC library (AID 1117342;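 active means compounds that lower survival of HCT116 colon cancer cells in the luminescence readout, no numeric limit stated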); conditions: at 20 µM (top of the series)
[10] = reduced SW480 viability measured with CellTiter-Glo, NPC library, primary (AID 1117343;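 active means compounds that lower viability of the colon cancer cells in the luminescence readout, with no numeric limit stated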); conditions: CellTiter-Glo luminescence; at 20 µM (top of the series)
[11] = NPC library primary testing for decreased DLD-1 cell viability via CellTiter-Glo (AID 1117346;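 active means compounds that lower survival of DLD-1 colon cancer cells in the luminescence readout, no cutoff given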); conditions: DLD-1 viability, CellTiter-Glo luminescence; at 20 µM (top of the series)
[12] = target: 6-phosphogluconate dehydrogenase, decarboxylating (Homo sapiens) (UniProt P52209); test: inhibition of human phosphogluconate dehydrogenase – biochemical, recombinant enzyme, NADPH absorbance, primary screen (AID 1159550;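 active means at least 20% inhibition of 6-phosphogluconate dehydrogenase activity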); conditions: recombinant 6PGD, NADPH absorbance 341 nm; at 10 µM; stronger effect = higher value
Chain of 6-phosphogluconate dehydrogenase, decarboxylating (Homo sapiens) (P52209 whole entry, looked up): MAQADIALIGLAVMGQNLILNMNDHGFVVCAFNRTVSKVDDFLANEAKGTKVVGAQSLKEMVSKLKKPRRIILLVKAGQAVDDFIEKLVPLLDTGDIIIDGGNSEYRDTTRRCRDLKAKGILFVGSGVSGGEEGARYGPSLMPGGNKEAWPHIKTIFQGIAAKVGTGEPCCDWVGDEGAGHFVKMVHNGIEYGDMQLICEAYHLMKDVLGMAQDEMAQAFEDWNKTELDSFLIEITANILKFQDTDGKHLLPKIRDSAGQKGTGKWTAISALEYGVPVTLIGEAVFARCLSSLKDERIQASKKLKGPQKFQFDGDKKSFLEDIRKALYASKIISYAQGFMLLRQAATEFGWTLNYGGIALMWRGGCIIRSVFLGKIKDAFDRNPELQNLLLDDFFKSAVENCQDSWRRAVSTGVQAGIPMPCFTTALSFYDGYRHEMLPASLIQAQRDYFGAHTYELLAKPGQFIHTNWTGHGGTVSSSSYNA

[13] = EMT-state selective cytotoxicity in co-culture – imaging, PC-3E GFP, TEM4-18 mCherry, primary screen (AID 1345086;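 active means compounds killing one labelled cell type while sparing the other, by normalised counts and ratio limits, not self-fluorescent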;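 on all read-outs here: cells exposed to compound for 72 h before imaging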;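 on red/green cell ratio (normalised): normalised mesenchymal count divided by normalised epithelial count so high means epithelial killing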); conditions: PC-3E GFP / TEM4-18 mCherry co-culture, imaging cell counts, at 1 µM; for red/green cell ratio (normalised): actives lie on both sides, counts scaled to control wells, 1 = unselective
[14] = MELAS cybrid and Rieske KO viability enhancers – cell-based, MELAS cybrids, Rieske KO mouse fibroblasts, CellTiter-Glo, primary screen (AID 1508586;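 active means mean z-score across replicates of 1.96 or higher in either the MELAS or the Rieske mutant cell line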;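 further: z relative to plate mean and SD of compound and empty wells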); conditions: low glucose
[15] = target: NAD(+) hydrolase SARM1 (Homo sapiens) (UniProt Q6SZW1); test: blocking NAD cleavage by SARM1 SAM-TIR – cell lysate, NAD-Glo luminescence (AID 1508614;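 active means compound whose remaining NAD level is above about 45 nM, limit read from the data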); conditions: SAM-TIR HEK293T lysate NADase, at 1 µM, stronger effect = higher value
Chain of NAD(+) hydrolase SARM1 (Homo sapiens) (Q6SZW1 whole entry, looked up, the tested form may be a part): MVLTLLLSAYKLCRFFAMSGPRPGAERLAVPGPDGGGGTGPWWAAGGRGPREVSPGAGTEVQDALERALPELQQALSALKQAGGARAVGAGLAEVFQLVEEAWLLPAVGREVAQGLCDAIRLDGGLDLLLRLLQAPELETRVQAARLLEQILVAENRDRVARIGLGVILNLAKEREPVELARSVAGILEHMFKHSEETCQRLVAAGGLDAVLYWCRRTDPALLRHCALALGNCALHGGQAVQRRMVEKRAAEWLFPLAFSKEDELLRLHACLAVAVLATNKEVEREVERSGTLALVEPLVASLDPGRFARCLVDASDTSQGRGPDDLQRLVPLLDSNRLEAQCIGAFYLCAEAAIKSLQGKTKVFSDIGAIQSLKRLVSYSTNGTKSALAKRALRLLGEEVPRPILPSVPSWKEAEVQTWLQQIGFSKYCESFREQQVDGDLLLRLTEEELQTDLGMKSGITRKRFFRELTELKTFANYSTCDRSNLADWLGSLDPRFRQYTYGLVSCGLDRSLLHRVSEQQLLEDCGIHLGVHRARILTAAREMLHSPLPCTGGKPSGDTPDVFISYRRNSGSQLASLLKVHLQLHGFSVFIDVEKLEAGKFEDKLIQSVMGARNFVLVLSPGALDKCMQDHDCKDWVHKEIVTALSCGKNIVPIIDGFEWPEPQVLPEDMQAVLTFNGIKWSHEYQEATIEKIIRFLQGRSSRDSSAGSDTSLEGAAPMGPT

[16] = target: Mitogen-activated protein kinase 7 (Homo sapiens) (UniProt Q13164); test: Gal4-ERK5 driven luciferase induction – cell-based, HTS, primary screen (AID 1508626;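 active means luciferase signal above three times the same-plate solvent-only control wells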;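 further: luciferase driven by Gal4-ERK5 fusion binding five Gal4 sites before minimal TATA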); conditions: HeLa Gal4-ERK5 transactivation, 18 h, at 5 µM, stronger effect = higher value
Chain of Mitogen-activated protein kinase 7 (Homo sapiens) (Q13164 whole entry, looked up, the tested form may be a part): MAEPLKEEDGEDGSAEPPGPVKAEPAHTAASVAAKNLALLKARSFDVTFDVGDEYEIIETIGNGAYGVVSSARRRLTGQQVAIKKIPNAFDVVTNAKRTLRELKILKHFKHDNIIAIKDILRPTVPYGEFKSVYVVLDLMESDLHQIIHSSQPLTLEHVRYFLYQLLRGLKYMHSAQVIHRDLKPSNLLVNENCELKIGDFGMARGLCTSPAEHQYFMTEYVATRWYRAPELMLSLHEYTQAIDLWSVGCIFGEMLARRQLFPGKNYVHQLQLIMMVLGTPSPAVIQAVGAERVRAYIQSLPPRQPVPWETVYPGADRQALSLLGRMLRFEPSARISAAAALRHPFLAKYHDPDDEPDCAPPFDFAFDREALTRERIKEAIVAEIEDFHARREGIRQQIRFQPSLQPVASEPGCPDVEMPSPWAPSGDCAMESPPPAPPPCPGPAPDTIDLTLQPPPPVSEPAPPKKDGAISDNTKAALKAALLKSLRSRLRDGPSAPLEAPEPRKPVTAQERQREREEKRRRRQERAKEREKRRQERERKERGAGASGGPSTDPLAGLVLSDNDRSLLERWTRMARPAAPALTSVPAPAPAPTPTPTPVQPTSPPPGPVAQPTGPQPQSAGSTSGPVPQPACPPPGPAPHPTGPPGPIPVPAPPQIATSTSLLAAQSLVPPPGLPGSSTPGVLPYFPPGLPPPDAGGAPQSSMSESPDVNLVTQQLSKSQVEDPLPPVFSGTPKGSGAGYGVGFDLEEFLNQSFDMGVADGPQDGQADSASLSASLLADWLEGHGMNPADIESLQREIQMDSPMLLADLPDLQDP

F380Y = test: BK channel mutant inhibitors and activators – cell-based, U2OS BacMam, thallium flux, beta subunits, selectivity assay, profiling panel (AID 1259406); conditions: U2OS BacMam BK variants, at 30 µM;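 further: initial slope of Thallos dye fluorescence rise after thallium is added; log ratio against the mean of 0.3% DMSO vehicle wells on the same plate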
F380Y/beta2Delta = test: as above; conditions: U2OS BacMam BK variants, at 30 µM
[17] = target: Calcium-activated potassium channel subunit alpha-1 (Homo sapiens) + Leucine-rich repeat-containing protein 26 (Homo sapiens) (UniProt Q12791+Q2I0M4); test: as above; conditions: U2OS BacMam BK variants, F380Y/Slo1WT/gamma1, at 30 µM
Chain of Calcium-activated potassium channel subunit alpha-1 (Homo sapiens) + Leucine-rich repeat-containing protein 26 (Homo sapiens) (Q2I0M4 whole entry, looked up, one chain of several): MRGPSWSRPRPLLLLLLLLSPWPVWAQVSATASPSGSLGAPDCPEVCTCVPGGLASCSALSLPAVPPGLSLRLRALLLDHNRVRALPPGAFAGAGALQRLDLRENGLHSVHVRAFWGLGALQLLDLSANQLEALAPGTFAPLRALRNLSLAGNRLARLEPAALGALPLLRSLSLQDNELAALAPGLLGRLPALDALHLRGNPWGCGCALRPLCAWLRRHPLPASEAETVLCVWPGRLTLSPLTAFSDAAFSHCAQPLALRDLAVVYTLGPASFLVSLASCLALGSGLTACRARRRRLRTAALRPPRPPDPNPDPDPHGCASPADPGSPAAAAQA

[18] = viability loss with induced miR-34 in A549 – imaging, A549 dox-inducible miR-34, nuclei and caspase counts, primary screen (AID 1347080;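 active means compounds whose cell count with miR-34 switched on is under 0.7 times the count with it off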); conditions: A549 miR-34 inducible, Hoechst nuclei count, 48 h
[19] = measured here: epithelial PC-3E GFP cell survival
[20] = measured here: mesenchymal TEM4-18 mCherry cell survival
[21] = MELAS cybrid survival, CellTiter-Glo 48 h, stronger effect = higher value
[22] = Rieske KO mouse fibroblast survival, CellTiter-Glo 72 h

SMILES: CCCN1C[C@H](CSC)C[C@@H]2c3cccc4[nH]cc(c34)C[C@H]21
- inhibition [1]: 1.53% (inactive)
- inhibition [2]: 10.6% (inactive)
- fluorescence ratio [3]: 1 (inactive)
- nuclear beta-catenin stimulation ([4]; at 10 µM): 0.2% (inactive)
- nuclear beta-catenin stimulation ([4]; stimulation, at 2 µM): -1.1%
- insulin secretion stimulation [5]: 3.5% (inactive)
- viability decrease [6]: 20.2% (inactive)
- tube area decrease [7]: -5.3% (inactive)
- GLP1 secretion stimulation [8]: 5.1% (inactive)
- inhibition of viability [9]: 45.7% (inactive)
- viability decrease (inhibition) [10]: -2.1% (inactive)
- viability decrease (inhibition) [11]: 7.8% (inactive)
- inhibition [12]: 0.728% (inactive)
- red/green cell ratio (normalised) [13]: 1.38 (inactive)
- normalised cell number [13, 19]: 0.91
- normalised cell number [13, 20]: 1.25
- z-score [14, 21]: 0.448 (inactive) and 0.276 (inactive)
- z-score [14, 22]: -0.203 and -0.419
- remaining NAD [15]: 10 nM (inactive)
- luciferase signal [16]: 40 AU (inactive)
- log fold change Tl+ flux (F380Y): -0.0179 (inactive)
- log fold change Tl+ flux (F380Y/beta2Delta): 0.0229 (inactive)
- log fold change Tl+ flux [17]: -0.0185 (inactive)

SMILES: CCOC(=O)C1=C(COCCN)NC(C)=C(C(=O)OC)C1c1ccccc1Cl (configuration not stated)
- nuclear beta-catenin stimulation ([4]; at 10 µM): 87.9% (active)
- nuclear beta-catenin stimulation ([4]; stimulation, at 2 µM): 10%
- insulin secretion stimulation [5]: 11.6% (inactive)
- viability decrease [6]: 99.2% (active)
- tube area decrease [7]: 87.8% (active)
- GLP1 secretion stimulation [8]: 0.5% (inactive)
- inhibition of viability [9]: 99.3% (active)
- viability decrease (inhibition) [10]: 102% (active)
- viability decrease (inhibition) [11]: 92% (active)
- inhibition [12]: 3.33% (inactive)
- red/green cell ratio (normalised) [13]: 0.9 (inactive)
- normalised cell number [13, 19]: 1.26
- normalised cell number [13, 20]: 1.13
- z-score [14, 21]: -0.269 (inactive) and 0.142 (inactive) and -0.356 (inactive)
- z-score [14, 22]: 0.139 and -0.0453 and -0.413
- remaining NAD [15]: 10 nM (inactive)
- luciferase signal [16]: 104 AU (inactive)

SMILES: C[C@@H]1C[C@H]2[C@@H]3CCC4=CC(=O)C=C[C@]4(C)[C@@]3(F)[C@@H](O)C[C@]2(C)[C@@]1(O)C(=O)CO
- inhibition [1]: -3.18% (inactive)
- inhibition [2]: 0.29% (inactive)
- fluorescence ratio [3]: 1 (inactive)
- nuclear beta-catenin stimulation ([4]; at 10 µM): -0.3% (inactive)
- nuclear beta-catenin stimulation ([4]; stimulation, at 2 µM): -1.3%
- insulin secretion stimulation [5]: 8.4% (inactive)
- viability decrease [6]: -0.1% (inactive)
- tube area decrease [7]: -12.9% (inactive)
- GLP1 secretion stimulation [8]: 4.4% (inactive)
- inhibition of viability [9]: -7% (inactive)
- viability decrease (inhibition) [10]: -0.8% (inactive)
- viability decrease (inhibition) [11]: 5.8% (inactive)
- inhibition [12]: 0.502% (inactive)
- fold change ([18]; stronger effect = lower value, cell number ratio, induced over uninduced): 0.906 (inactive) and 0.84 (inactive) and 0.875 (inactive)
- fold change ([18]; measured here: relative caspase fold change +Dox/-Dox): 1.6 and 0.779 and 1.31
- cell count ([18]; measured here: total cells with miR-34 induction, stronger effect = lower value): 7720 and 3310 and 7020
- cell count ([18]; measured here: total cells without miR-34 induction): 8520 and 3940 and 8020
- z-score [14, 21]: 0.843 (inactive)
- z-score [14, 22]: 0.569
- remaining NAD [15]: 10 nM (inactive)
- luciferase signal [16]: 100 AU (inactive)
- log fold change Tl+ flux (F380Y): 0.096 (inactive)
- log fold change Tl+ flux (F380Y/beta2Delta): -0.01 (inactive)
- log fold change Tl+ flux [17]: 0.0359 (inactive)

SMILES: CCN(CC)C(=S)SSC(=S)N(CC)CC
- inhibition [1]: -1.19% (inactive)
- inhibition [2]: -1.64% (inactive)
- fluorescence ratio [3]: 0.99 (inactive)
- nuclear beta-catenin stimulation ([4]; at 10 µM): 5.4% (inactive)
- nuclear beta-catenin stimulation ([4]; stimulation, at 2 µM): 2.3%
- insulin secretion stimulation [5]: 4.8% (inactive)
- viability decrease [6]: 9.9% (inactive)
- tube area decrease [7]: 35.6% (inactive)
- GLP1 secretion stimulation [8]: 6.3% (inactive)
- inhibition of viability [9]: 18.6% (inactive)
- viability decrease (inhibition) [10]: 39.4% (inactive)
- viability decrease (inhibition) [11]: 30.8% (inactive)
- inhibition [12]: 1.47% (inactive)
- red/green cell ratio (normalised) [13]: 0.63 (inactive)
- normalised cell number [13, 19]: 0.27
- normalised cell number [13, 20]: 0.17
- z-score [14, 21]: -0.351 (inactive) and 0.325 and -1.17
- z-score [14, 22]: -4.19 and 10.8 and 3.81
- remaining NAD [15]: 10 nM (inactive)
- luciferase signal [16]: 16 AU (inactive)
- log fold change Tl+ flux (F380Y): -0.0143 (inactive)
- log fold change Tl+ flux (F380Y/beta2Delta): 0.0251 (inactive)
- log fold change Tl+ flux [17]: 0.093 (active)
